# Experimental data published in ChEMBL document CHEMBL3988442, “University of Dundee, Small-Polar-MMV Screening Library” (2021).
# Target: Shiga toxin 2 (Escherichia coli O157:H7) (UniProt P09385+P09386)
# Assay: E. coli 0.157:H7 Shiga Toxin SOP - stx2 screening assay
# Format: functional
# Parameters: scale not given: direction of the effect not stated beside the values
# Conditions: 30 µM
row,SMILES,Percent Effect
1,COc1cc(CC(O)CO)c(OC)c2c1OCO2 (stereo not given),-10.5%
2,CCS(=O)(=O)N1C[C@H]2CCC[C@@]2(COc2ccccn2)C1,2.64%
3,CC(C)N1CC(C(=O)NCc2ccnc(-n3cccn3)c2)CC1=O (stereo not given),-49.1%
4,Clc1snnc1CN1CCCCC1Cn1cncn1 (stereo not given),-12%
5,Cc1cc(CN2CCCC(C)(CO)C2)ccc1F (stereo not given),14.3%
6,CCc1nccn1C1CCCN(C(=O)c2cnn3ccc(C)nc23)C1 (stereo not given),11.2%
7,CCc1nc(C2CCCN2CCCS(=O)(=O)c2ccccc2)no1 (stereo not given),-9.14%
8,Cn1ccnc1CN1CCCN(C(=O)c2ccc3c(c2)COC3)CC1,24.9%
9,Cc1noc(C)c1CN1C[C@@H]2COC[C@H](C(=O)N3CCCCO3)[C@@H]2C1,5.31%
10,CNS(=O)(=O)c1cccc(CNC(=O)c2c(C)nn(C)c2C)c1,8.19%
11,Cc1cc(CN2CCN(C(=O)NC(C)c3cccnc3)CC2)on1 (stereo not given),24.6%
12,Cc1ccc(C2C3=C(COC3=O)Nc3[nH]nc(C)c32)cc1C (stereo not given),-11.4%
13,Cc1nc(C2CCCN2CCCS(=O)(=O)N(C)C)no1 (stereo not given),-7.71%
14,Cc1cc(NC(=O)NCCc2ccsc2)n(C)n1,-21.1%
15,CC(C)(CO)NC(=O)C1CCC(=O)N(Cc2ccc(Cl)cc2)C1 (stereo not given),0.664%
16,Cc1nc(C)n(CC2CCCN(c3ncnc4[nH]ccc34)C2)n1 (stereo not given),2.99%
17,CC(O)CNCc1ccc(OCc2ccc3c(c2)OCCO3)cc1 (stereo not given),-37.4%
18,COC(=O)c1cccc(NS(=O)(=O)c2cnc(NC(C)=O)s2)c1,-26.3%
19,Cc1noc(CN(Cc2ccc3c(c2)OCO3)C2CCCC2)n1,30.6%
20,CN(C)CC1CN(c2ccc(C#N)cn2)CCO1 (stereo not given),22.4%
